Experiment [1] is described as follows: qHTS for Inhibitors of the Functional Ribonucleoprotein Complex (vRNP) of Lymphocytic Choriomeningitis Arenaviruses (LCMV): Viability assay - alamar blue signal for LCMV Primary Screen (AID 1347085; calls by dose curve; tested in HEK293 reporter line; note: series mostly up to about 57 µM; nearly all actives have a fitted effect of over 80% in size). Background: qHTS replaces the single test concentration by a dilution series.
Experiment [2] addresses Nucleoprotein (Lymphocytic choriomeningitis virus (strain Armstrong)) (UniProt P09992). Put plainly: qHTS for Inhibitors of the Functional Ribonucleoprotein Complex (vRNP) of Lymphocytic Choriomeningitis Arenaviruses (LCMV): LCMV Primary Screen - GLuc reporter signal (AID 1347086; calls by dose curve; note: series mostly up to about 57 µM; nearly all actives have a fitted effect of over 70% in size).
A short description of experiment [3]: qHTS of pediatric cancer cell lines to identify multiple opportunities for drug repurposing: Primary screen for TC32 cells (AID 1347089). Note: nearly all actives have a fitted effect of over 60% in size. Note: potency is the fitted concentration of half-maximal effect. Summed up: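 Measured quantity: luminescence from CellTiter-Glo, reflecting metabolically active TC32 cells following 48 h of compound. Curves came straight from multi-point titrations, with 8 or 11 points in primary and 11 in confirmatory screening.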

Experiment [4] is described as follows: qHTS of pediatric cancer cell lines to identify multiple opportunities for drug repurposing: Primary screen for DAOY cells (AID 1347090). Note: nearly all actives have a fitted effect of over 55% in size. Note: potency is the fitted concentration of half-maximal effect. Summed up: (§1)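 Viability measured as metabolically active cells via CellTiter-Glo luminescence following 48 hours of compound exposure, 11-point dilutions in confirmatory testing. 500-1,000 cells/well plated 5 hours before dosing; controls were DMSO and 2.3 µM bortezomib.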

Experiment [5] can be described thus: qHTS of pediatric cancer cell lines to identify multiple opportunities for drug repurposing: Primary screen for A673 cells (AID 1347092). Note: nearly all actives have a fitted effect of over 45% in size. Note: potency is the fitted concentration of half-maximal effect. The method, boiled down: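 Cells are plated, rested 5 h, dosed by pintool, incubated 48 h, then lysed with CellTiter-Glo and read by luminescence. DMSO is the neutral control; bortezomib at 2.3 uM final is the positive control.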

Experiment [6] in a line: qHTS of pediatric cancer cell lines to identify multiple opportunities for drug repurposing: Primary screen for SK-N-MC cells (AID 1347093). Note: potency is the fitted concentration of half-maximal effect. Summed up: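 Metabolically active cells were quantified by ATP-dependent luminescence (CellTiter-Glo, 15 min at room temperature) following 48 h treatment. Cells had been plated at 500-1,000 per well and settled for 5 h beforehand.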

The nature of experiment [7]: qHTS of pediatric cancer cell lines to identify multiple opportunities for drug repurposing: Primary screen for BT-37 cells (AID 1347094). Note: potency is the fitted concentration of half-maximal effect. The method, boiled down: (§2)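 Quantitative HTS format: each compound titrated (MIPE 11 points from 0.78 nM, NPC 8 points from 0.59 nM) onto cells plated 5 hours earlier. After 48 h at 37 degrees C, CellTiter-Glo luminescence was recorded.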

Experiment [8] can be described thus: qHTS of pediatric cancer cell lines to identify multiple opportunities for drug repurposing: Primary screen for NB-EBc1 cells (AID 1347095). Summed up:
as §2

Experiment [9] is described as follows: qHTS of pediatric cancer cell lines to identify multiple opportunities for drug repurposing: Primary screen for SJ-GBM2 cells (AID 1347091). The method, boiled down: as §1

Results filed as inconclusive are left out. Activity calls are given as the source filed them. Unless noted, calls come from the whole dose curve; as a rule, active = well fitted curve in the direction sought with a large enough effect; inconclusive = small, poorly fitted or top-dose-only effect, or another doubt; inactive = no such curve, though single readings can be large; an effect the other way counts as inactive or inconclusive.

Sequence of Nucleoprotein (Lymphocytic choriomeningitis virus (strain Armstrong)) (P09992 whole entry, looked up): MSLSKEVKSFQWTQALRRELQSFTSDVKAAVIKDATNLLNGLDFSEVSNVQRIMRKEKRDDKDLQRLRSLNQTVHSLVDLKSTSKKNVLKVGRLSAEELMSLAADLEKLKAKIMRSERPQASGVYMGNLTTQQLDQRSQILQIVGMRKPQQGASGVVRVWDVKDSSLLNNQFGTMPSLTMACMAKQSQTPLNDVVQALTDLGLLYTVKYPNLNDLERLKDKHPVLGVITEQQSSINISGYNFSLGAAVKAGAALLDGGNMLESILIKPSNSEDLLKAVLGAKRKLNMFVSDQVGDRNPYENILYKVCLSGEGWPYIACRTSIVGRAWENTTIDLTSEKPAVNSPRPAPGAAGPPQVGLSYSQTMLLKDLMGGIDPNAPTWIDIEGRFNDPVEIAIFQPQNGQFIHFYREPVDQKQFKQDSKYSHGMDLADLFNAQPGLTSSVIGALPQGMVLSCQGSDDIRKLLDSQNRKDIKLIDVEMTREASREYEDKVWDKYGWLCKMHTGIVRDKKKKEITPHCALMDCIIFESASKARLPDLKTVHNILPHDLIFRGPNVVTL

Take `CCN(CC)CCN1C(=O)CN=C(c2ccccc2F)c2cc(Cl)ccc21`: the Potency result in experiment [1], in [2], in experiment [3], in experiment [4], in experiment [5] and in experiment [6] was “inactive” in each case. Besides, the Potency result in experiment [7] and in [8] was “inactive” in each case.
For the compound `CC(C)CC(N(C)C)C1(c2ccc(Cl)cc2)CCC1` (centres undefined), the Potency result in experiment [1], in experiment [2], in [3], in experiment [4], in experiment [9] and in [5] was “inactive” in each case. In addition, the Potency entry in experiment [6], in [7] and in [8] was “inactive” throughout.
`Cc1nc(Nc2ncc(C(=O)Nc3c(C)cccc3Cl)s2)cc(N2CCN(CCO)CC2)n1`: the Potency result in [1] and in experiment [2] was “inactive” each time.
Turning to `O=C(C1CCCCC1)N1CC(=O)N2CCc3ccccc3C2C1` (centres undefined), the Potency result in [1] and in experiment [2] was “inactive” in each case.
As to `C#C[C@]1(O)CC[C@H]2[C@@H]3CCC4=Cc5oncc5C[C@]4(C)[C@H]3CC[C@@]21C`, the Potency entry in [1] and in experiment [2] was “inactive” throughout.
For `CC12CC3CC(C)(C1)CC(N)(C3)C2`, the Potency result in [1] and in experiment [2] was “inactive” each time.
On to `CC(S)C(=O)NCC(=O)O` (centres undefined), for which the Potency result in [1] and in experiment [2] was “inactive” each time.
For the compound `CN1CCC[C@@H]1CCO[C@](C)(c1ccccc1)c1ccc(Cl)cc1`, the Potency result in experiment [1] is “inactive”.
Take `CCCC(CCC)C(=O)O`: the Potency result in [2] is “inactive”.
In the case of `CC1(CN2CCC(n3c(=O)[nH]c4ccccc43)CC2)OCc2ccccc2-n2cccc21` (centres undefined), the Potency result in [1] and in [2] was “inactive” in each case.
As for `Cc1ccc(S(=O)(=O)NC(=O)NN2CC3CCCC3C2)cc1` (centres undefined), the Potency entry in experiment [1] and in experiment [2] was “inactive” in each case.
In the case of `Nc1nc(N)c2nc(-c3ccccc3)c(N)nc2n1`, the Potency result in [2] is “inactive”.
`C[C@H]1O[C@@H](O[C@H]2[C@@H](O)C[C@H](O[C@H]3[C@@H](O)C[C@H](O[C@H]4CC[C@@]5(C)[C@H](CC[C@@H]6[C@@H]5CC[C@]5(C)[C@@H](C7=CC(=O)OC7)CC[C@]65O)C4)O[C@@H]3C)O[C@@H]2C)C[C@H](O)[C@@H]1O`: the Potency in experiment [3] was 37.4 nM (active); in [4], 13.3 nM (active); in experiment [5], 13.3 nM (active); in experiment [6], 5.3 nM (active); in [7] it was 9.8 nM (active).
